In PubChem BioAssay (EPA / NIEHS):
The source made the active and inactive calls. How the source made its calls: active means hit-call score of the fitted dose curve at least 0.9, where 1 is the maximum; inactive means score below 0.9.

How the values were obtained:
[1] = read-out: TIMP metallopeptidase inhibitor 1 (TIMP1), TIMP1 (gene 7076); assay: BSK_hDFCGF_TIMP1: BioMAP Diversity Plus: hDFCGF Assay for TIMP metallopeptidase inhibitor 1 (TIMP1) Biomarker Activity (AID 2283062); conditions: primary human foreskin fibroblasts; actives raise or lower the signal
How it was run: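 Bidirectional curve fitting against DMSO baseline yielded this endpoint, based on ELISA detection of TIMP-1 in primary human foreskin fibroblasts exposed to compound for 24 h.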

[2] = read-out: Monokine induced gamma interferon (MIG), CXCL9 (gene 4283); assay: BSK_hDFCGF_MIG: BioMAP Diversity Plus: hDFCGF Assay for Monokine induced gamma interferon (MIG) Biomarker Activity (AID 2283063); conditions: primary human foreskin fibroblasts; actives raise or lower the signal
How it was run: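 Endpoint derived by bidirectional fitting relative to DMSO; MIG quantified via ELISA in primary human foreskin fibroblasts harvested 24 h after dosing.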

[3] = read-out: Vascular cell adhesion molecule 1 (VCAM1), VCAM1 (gene 7412); assay: BSK_hDFCGF_VCAM1: BioMAP Diversity Plus: hDFCGF Assay for Vascular cell adhesion molecule 1 (VCAM1) Biomarker Activity (AID 2283065); conditions: primary human foreskin fibroblasts; actives raise or lower the signal
How it was run: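 Measured after 24 h chemical treatment of primary human skin fibroblasts, VCAM-1 was detected by ELISA and concentration-response analysed in both directions versus DMSO vehicle.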

[4] = read-out: Plasminogen activator inhibitor-1 (PAI1), SERPINE1 (gene 5054); assay: BSK_hDFCGF_PAI1: BioMAP Diversity Plus: hDFCGF Assay for Plasminogen activator inhibitor-1 (PAI1) Biomarker Activity (AID 2283066); conditions: primary human foreskin fibroblasts; actives raise or lower the signal
How it was run: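 PAI-1 levels in human dermal foreskin fibroblasts were quantified by ELISA 24 h after dosing, with gain or loss analysed against DMSO. Overt cytotoxicity was checked by sulforhodamine B total-protein staining in parallel cultures.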

[5] = read-out: Intercellular Adhesion Molecule 1 (ICAM1), ICAM1 (gene 3383); assay: BSK_KF3CT_ICAM1: BioMAP Diversity Plus: KF3CT Assay for Intercellular Adhesion Molecule 1 (ICAM1) Biomarker Activity (AID 2283067); conditions: primary human keratinocytes with fibroblasts; actives raise or lower the signal
How it was run: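 Bidirectional curve fitting against a DMSO baseline was applied to ICAM-1 ELISA signal from primary human skin co-cultures harvested 24 h after treatment, with SRB staining of parallel wells for overt cytotoxicity.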

[6] = read-out: Interferon-gamma inducible Protein 10 (IP10), CXCL10 (gene 3627); assay: BSK_KF3CT_IP10: BioMAP Diversity Plus: KF3CT Assay for Interferon-gamma inducible Protein 10 (IP10) Biomarker Activity (AID 2283068); conditions: primary human keratinocytes with fibroblasts; actives raise or lower the signal
How it was run: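 In a primary skin co-culture of keratinocytes and fibroblasts, IP-10 is quantified by ELISA at 24 h after dosing. SRB staining of parallel wells monitors overt toxicity. Curves are fitted both directions against DMSO.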

[7] = BSK_KF3CT_SRB: Viability Assessment in the BioMAP Diversity Plus: KF3CT Assay (AID 2283069); conditions: primary human keratinocytes with fibroblasts;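 further: read 24 h after compound addition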
How it was run: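 SRB read-out at 560 nm (0.1% stain, TCA-fixed cells) gauges overt cytotoxicity in a human skin keratinocyte–fibroblast co-culture 24 h post-dosing. Signal change was fitted bidirectionally relative to DMSO control.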

[8] = read-out: Interleukin-1 alpha (IL1a), IL1A (gene 3552); assay: BSK_KF3CT_IL1a: BioMAP Diversity Plus: KF3CT Assay for Interleukin-1 alpha (IL1a) Biomarker Activity (AID 2283070); conditions: primary human keratinocytes with fibroblasts; actives raise or lower the signal
How it was run: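 Primary skin co-culture (keratinocytes, foreskin fibroblasts), 24 h exposure; ELISA for IL-1a; bidirectional curve fit vs DMSO.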

[9] = read-out: Transforming growth factor beta 1 (TGFb1), TGFB1 (gene 7040); assay: BSK_KF3CT_TGFb1: BioMAP Diversity Plus: KF3CT Assay for Transforming growth factor beta 1 (TGFb1) Biomarker Activity (AID 2283072); conditions: primary human keratinocytes with fibroblasts; actives raise or lower the signal
How it was run: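 ELISA quantifies TGF-b1 at 24 h post-dose in a primary human skin co-culture of keratinocytes and fibroblasts, with gain or loss judged against DMSO. Parallel SRB total-protein staining flags overt cytotoxicity.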

[10] = read-out: C-C motif chemokine 2 (Homo sapiens) (UniProt P13500); assay: BSK_KF3CT_MCP1: BioMAP Diversity Plus: KF3CT Assay for Monocyte Chemoattractant Protein 1 (MCP1/CCL2) Biomarker Activity (AID 2283073); conditions: primary human keratinocytes with fibroblasts; actives raise or lower the signal
How it was run: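 Biomarker MCP-1 is measured by ELISA in primary human keratinocytes co-cultured with foreskin fibroblasts, 24 h after chemical treatment; DMSO serves as the negative control and activity baseline.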

[11] = read-out: Matrix Metallopeptidase 9 (MMP9), MMP9 (gene 4318); assay: BSK_KF3CT_MMP9: BioMAP Diversity Plus: KF3CT Assay for Matrix Metallopeptidase 9 (MMP9) Biomarker Activity (AID 2283074); conditions: primary human keratinocytes with fibroblasts; actives raise or lower the signal
How it was run: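 ELISA read-out of MMP-9 at 24 h post-dosing in a co-culture of human skin keratinocytes and foreskin fibroblasts. Gain or loss of signal was fitted in both directions against DMSO.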

[12] = read-out: urokinase plasminogen activator (uPA), PLAU (gene 5328); assay: BSK_KF3CT_uPA: BioMAP Diversity Plus: KF3CT Assay for urokinase plasminogen activator (uPA) Biomarker Activity (AID 2283075); conditions: primary human keratinocytes with fibroblasts; actives raise or lower the signal
How it was run: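 Skin co-culture (keratinocytes + foreskin fibroblasts), human primary; 24 h post-dose; uPA by ELISA; gain/loss fit vs DMSO baseline.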

CD40, CD40 (gene 958) = assay: BSK_LPS_CD40: BioMAP Diversity Plus: LPS Assay for CD40 Biomarker Activity (AID 2283076); conditions: primary human HUVEC with PBMC; actives raise or lower the signal
How it was run: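 Using a multiplexed primary human co-culture (umbilical vein endothelium plus PBMC), CD40 was read by ELISA 24 h after dosing, with cytotoxicity tracked by sulforhodamine B staining of parallel cultures and activity fitted bidirectionally versus DMSO.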

[13] = read-out: E-selectin (Homo sapiens) (UniProt P16581); assay: BSK_LPS_Eselectin: BioMAP Diversity Plus: LPS Assay for Eselectin Biomarker Activity (AID 2283077); conditions: primary human HUVEC with PBMC; actives raise or lower the signal
How it was run: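 Dose chemical onto LPS-driven HUVEC/PBMC co-culture; after 24 h, run ELISA for E-selectin; fit up- and down-going responses relative to DMSO control.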

[14] = read-out: Interleukin-1 alpha (IL1a), IL1A (gene 3552); assay: BSK_LPS_IL1a: BioMAP Diversity Plus: LPS Assay for Interleukin-1 alpha (IL1a) Biomarker Activity (AID 2283080); conditions: primary human HUVEC with PBMC; actives raise or lower the signal
How it was run: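 Primary human HUVEC and PBMC co-culture stimulated with LPS is dosed and harvested at 24 h. Both increases and decreases in ELISA-measured IL-1a are scored relative to DMSO.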

[15] = read-out: Monocyte Chemoattractant Protein-1 (MCP1), CCL2 (gene 6347); assay: BSK_LPS_MCP1: BioMAP Diversity Plus: LPS Assay for Monocyte Chemoattractant Protein-1 (MCP1) Biomarker Activity (AID 2283081); conditions: primary human HUVEC with PBMC; actives raise or lower the signal
How it was run: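 Values derive from bidirectional fitting against DMSO of ELISA-measured MCP-1 in a human primary endothelial and mononuclear cell co-culture, 24 h after chemical addition under LPS activation.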

[16] = read-out: Matrix Metallopeptidase 1 (MMP1), MMP1 (gene 4312); assay: BSK_hDFCGF_MMP1: BioMAP Diversity Plus: hDFCGF Assay for Matrix Metallopeptidase 1 (MMP1) Biomarker Activity (AID 2283064); conditions: primary human foreskin fibroblasts; actives raise or lower the signal
How it was run: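 ELISA read-out of MMP1 from human foreskin fibroblasts (primary skin cells), 24 h post-dose. Gain or loss of signal was fitted bidirectionally versus DMSO negative control; cytotoxicity was checked by SRB in parallel cultures.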

[17] = BSK_LPS_SRB: Viability Assessment in the BioMAP Diversity Plus: LPS Assay (AID 2283079); conditions: primary human HUVEC with PBMC;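 further: total protein by sulforhodamine B absorbance as a cytotoxicity measure; measured one day after compound addition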
How it was run: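 Cytotoxicity endpoint in human endothelial–PBMC co-culture: 24 h exposure, then SRB (0.1%) staining, 560 nm read.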

[18] = read-out: Interleukin-8 (IL8), CXCL8 (gene 3576); assay: BSK_LPS_IL8: BioMAP Diversity Plus: LPS Assay for Interleukin-8 (IL8) Biomarker Activity (AID 2283078); conditions: primary human HUVEC with PBMC; actives raise or lower the signal
How it was run: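 In this LPS system, chemical-treated human umbilical vein endothelium/PBMC co-cultures were harvested at 24 h for IL-8 ELISA.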

Measured: outcome

E-selectin (Homo sapiens), sequence (P16581 whole entry, looked up): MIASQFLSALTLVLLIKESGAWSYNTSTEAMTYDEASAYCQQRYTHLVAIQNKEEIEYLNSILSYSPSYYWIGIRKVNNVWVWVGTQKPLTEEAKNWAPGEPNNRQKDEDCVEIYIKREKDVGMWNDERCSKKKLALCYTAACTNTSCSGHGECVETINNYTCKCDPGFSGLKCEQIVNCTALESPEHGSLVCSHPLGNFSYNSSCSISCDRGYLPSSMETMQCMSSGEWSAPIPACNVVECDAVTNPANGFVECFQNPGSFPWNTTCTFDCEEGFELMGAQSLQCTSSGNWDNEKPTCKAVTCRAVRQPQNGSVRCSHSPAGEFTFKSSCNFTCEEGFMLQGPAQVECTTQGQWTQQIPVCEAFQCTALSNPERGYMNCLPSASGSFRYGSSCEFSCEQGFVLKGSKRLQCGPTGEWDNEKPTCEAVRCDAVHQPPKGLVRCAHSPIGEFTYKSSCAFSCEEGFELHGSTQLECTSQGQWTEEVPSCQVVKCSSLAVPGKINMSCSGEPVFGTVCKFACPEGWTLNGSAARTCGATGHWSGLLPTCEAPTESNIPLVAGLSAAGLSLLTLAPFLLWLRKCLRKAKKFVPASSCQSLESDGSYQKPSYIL

Cc1ccc(C(C)(C)C)c(O)c1
inactive: [1] | [2] | [3] | [4] | [5] | [6] | [7] | [8] | [9] | [10] | [11] | [12] | CD40, CD40 (gene 958) | [13] | [14] | [15]

CC(=O)O
inactive: [1] | [16] | [3] | [4] | [5] | [6] | [7] | [8] | [9] | [10] | [11] | [12] | CD40, CD40 (gene 958) | [13] | [17] | [14] | [15]

O=[Si]=O
inactive: [1] | [2] | [3] | [4] | [5] | [6] | [8] | [9] | [11] | [12] | CD40, CD40 (gene 958) | [13] | [18] | [17] | [14] | [15]

C=CCCCCCCCCCCCC
inactive: [1] | [2] | [3] | [4] | [5] | [6] | [7] | [8] | [9] | [11] | [12] | CD40, CD40 (gene 958) | [13] | [17] | [14] | [15]
